# According to PubChem BioAssay (EPA / NIEHS):
# Results filed as inconclusive are left out. Active and inactive are the calls of the source. The calls were made as follows: active = hit-call score of the fitted dose curve at least 0.9, where 1 is the maximum; inconclusive = response in the unintended direction; inactive = score below 0.9.
# Read-out: Cytochrome P450 2C19 (Homo sapiens) (UniProt P33261)
# Test: CLD_CYP2C19_48hr: CellzDirect (CLD) Gene Expression Assay for xenobiotic metabolism (CYP2C19) at 48 hours (AID 2283700);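 also: fitted upward so actives raise CYP2C19 mRNA above the 0.2% DMSO vehicle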
# Protocol: CLD_48hr is a cell-based, multiplexed-readout assay that uses hepatocyte, a human liver primary cell, with measurements taken at 48 hours after chemical dosing in a 96-well plate.CLD_CYP2C19_48hr is one of 16 assay component(s) measured or calculated from the CLD_48hr assay. It is designed to make measurements of mRNA induction, a form of inducible reporter, as detected with chemiluminescence signals by Quantitative Nuclease Protection Assay (qNPA) technology.Data from the assay component CLD_CYP2C19_48hr was analyzed at the endpoint, CLD_CYP2C19_48hr, in the positive analysis fitting direction relative to DMSO as the negative control and baseline of activity. Using a type of inducible reporter, gain-of-signal activity can be used to understand changes in the reporter gene as they relate to the gene CYP2C19. Furthermore, this assay endpoint can be referred to as a primary readout. To generalize the intended target to other relatable targets, this assay endpoint is annotated to the cyp intended target family, where subfamily is xenobiotic metabolism.
# Human hepatocyte cultures were treated daily for two consecutive days with fresh dosing solutions containing appropriate concentrations of the 320 ToxCast chemicals (chemical identities were blinded to CellzDirect and other ToxCast collaborators), vehicle control (0.2% DMSO), and positive control inducers as summarized in Table 1. Due to the large number of treatment groups and chemicals examined, the ToxCast chemicals were divided into two groups (spanning two independent cultures of hepatocytes from separate donor preparations (Hu778: ToxCast plates 1 and 2; Hu776: ToxCast plates 3 and 4). Each preparation of human hepatocyte cultures was treated with respective vehicle control, medium only control, set of six positive controls/reference chemicals for the five hepatic receptor pathways, and a subset of eight of the ToxCast chemicals (indoxacarb, pyrithiobac-sodium, norflurazon, cyhalofop-butyl, methomyl, thiram, acetochlor, and propiconazole). These replicate data, coupled with internal replicates designed within the blinded ToxCast chemical library, provided additional data to evaluate interindividual differences between hepatocyte preparations and their potential impact on chemical profiles.Cell morphology and integrity were evaluated using phase-contrast microscopy as an indicator of hepatocyte cell health (Tyson & Green, 1987). Cultures for each treatment group (i.e., media, vehicle [0.2% DMSO], positive control inducers [multiple concentrations], and the ToxCast chemicals [multiple concentrations]) were observed and cell morphology was assessed relative to vehicle control cultures at each harvest time point (0, 6, 24, or 48 h). […] Images were evaluated at the conclusion of the study to assess changes in cell integrity and account for the effects of chemical exposure on uncharacteristic changes in concentration-dependent gene expression profiles. The results from these determinations of apparent cytotoxicity were annotated (yes/no) alongside the corresponding qNPA data for reference.At the conclusion of each treatment period, hepatocyte cultures (96-well) were washed with 1 volume of HBSS, lysed by addition of 25 ul ArrayPlate lysis buffer (HTG, Tucson, AZ), and 70 ul/well of Denaturation Oil, denatured by incubation at 95C for 10 min, and frozen at approximately -70C until analysis by nuclease protection assay (qNPA) (Roberts et al., 2007). For qNPA analysis, cell lysates were thawed at 50C for approximately 30 min, qNPA probes were added, and samples were incubated at 95C for 10 min to begin the detection process by denaturing the target RNA, dissociating the duplexes and secondary structure hybridization. At the conclusion of the hybridization period, S1 nuclease reagent was added to each sample to digest all nonprotected nucleotides at 50C for 60-90 min. […]
# Cytochrome P450 2C19 (Homo sapiens), sequence (P33261 whole entry, looked up): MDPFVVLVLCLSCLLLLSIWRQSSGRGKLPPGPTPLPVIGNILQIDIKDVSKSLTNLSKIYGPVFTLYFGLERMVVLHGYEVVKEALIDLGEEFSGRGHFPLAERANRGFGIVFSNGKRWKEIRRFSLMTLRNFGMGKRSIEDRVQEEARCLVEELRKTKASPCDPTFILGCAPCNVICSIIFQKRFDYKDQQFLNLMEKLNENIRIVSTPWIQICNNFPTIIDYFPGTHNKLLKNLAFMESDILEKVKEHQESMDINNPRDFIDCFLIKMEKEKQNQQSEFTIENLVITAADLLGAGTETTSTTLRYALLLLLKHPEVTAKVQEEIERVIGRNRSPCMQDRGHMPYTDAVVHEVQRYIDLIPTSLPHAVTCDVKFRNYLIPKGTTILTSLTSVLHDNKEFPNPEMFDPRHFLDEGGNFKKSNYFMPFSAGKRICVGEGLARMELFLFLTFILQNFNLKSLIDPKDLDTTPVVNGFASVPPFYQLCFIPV
row,Compound,outcome
1,COc1c(Cl)ccc(Cl)c1C(=O)O,inactive
2,COc1nc(C)nc(NC(=O)NS(=O)(=O)c2ccccc2OCCCl)n1,inactive
3,CCCCOC(=O)C(C)Oc1ccc(Oc2ccc(C(F)(F)F)cn2)cc1 (stereo not given),inactive
4,CCCCCCC(C)OC(=O)COc1nc(F)c(Cl)c(N)c1Cl (stereo not given),inactive
5,CCC(C)OC(=O)N1CCCCC1CCO (stereo not given),inactive
6,CCCCC(CC)COC(=O)c1ccccc1C(=O)O (stereo not given),inactive
7,CCOC(=O)C(C)Oc1ccc(Oc2nc3ccc(Cl)cc3o2)cc1 (stereo not given),inactive
8,CCSC(=O)N(CC(C)C)CC(C)C,inactive
9,C#CCOC(=O)[C@@H](C)Oc1ccc(Oc2ncc(Cl)cc2F)cc1,inactive
10,CCCN(CCC)C(=O)SCC,inactive
11,Oc1ccc(C(c2ccc(O)cc2)C(Cl)(Cl)Cl)cc1,inactive
12,CCN(CC)C(=O)c1cccc(C)c1,inactive
13,c1ccc(Nc2ccccc2)cc1,inactive
14,COC(=O)CSc1cc(N=c2sc(=O)n3n2CCCC3)c(F)cc1Cl,inactive
15,CCOC(=O)C(C)Oc1ccc(Oc2cnc3cc(Cl)ccc3n2)cc1 (stereo not given),inactive
16,OB(O)O,inactive
17,CCCOC(=O)NCCCN(C)C,inactive
18,COC(=O)c1ccc(CNS(C)(=O)=O)cc1S(=O)(=O)NC(=O)Nc1nc(OC)cc(OC)n1,inactive
19,CCC(O)=C1C(=O)CC(C(=O)O)CC1=O (stereo not given),inactive
20,CCCCOC(=O)[C@@H](C)Oc1ccc(Oc2ccc(C(F)(F)F)cn2)cc1,inactive
21,COC(=O)c1ccc(I)cc1S(=O)(=O)NC(=O)Nc1nc(C)nc(OC)n1,inactive
22,CC1(C)C(C=C(Cl)Cl)C1C(=O)OCc1cccc(Oc2ccccc2)c1 (stereo not given),inactive
23,CCCOC(=O)c1ccc(C(=O)OCCC)nc1,inactive
24,COC(=O)c1ccccc1S(=O)(=O)NC(=O)Nc1nc(OC(F)F)cc(OC(F)F)n1,inactive
25,COC(=O)c1cccc(C)c1S(=O)(=O)NC(=O)Nc1nc(OCC(F)(F)F)nc(N(C)C)n1,inactive
